Laboratory results: ChEMBL document CHEMBL3988442, “University of Dundee, Small-Polar-MMV Screening Library” (2021)
Hit rate of the full screen: of about 38,000 compounds, about 1,200 (3.2%) showed an effect of 50% or more. The median lay at about -58%. Only a selection was taken, and strong results are over-represented in it overall.

These compounds were tested on Plasmodium falciparum (assay: Calibr Malaria Delayed Death Assay SOP). Conditions: concentration 4.99e-06 (unit not given; other assays of the set use mol/L).
Assay type: functional, organism-based
Set-up: scale not given: in the data most compounds retested in dose-response had high values

Row | SMILES | Percent Effect [%]
1 | Cc1[nH]c2ccccc2c1-c1ccnc(N[C@@H](CO)C(C)C)n1 | -14.55
2 | CC(C)S(=O)(=O)CCN1CCN(C(C#N)c2ccccc2)CC1 (centres undefined) | -69.53
3 | COc1ccccc1C1(CNc2nnc(C)c(C)c2C#N)CCOCC1 | 0.02654
4 | CN(C)c1nc(N)nc(CN2CCC(c3nc4ccccc4o3)CC2)n1 | 8.177
5 | CNC(=O)CN1CCC(CN(C)Cc2ccccc2N(C)C)CC1 | -85.31
6 | Cc1cccc(N2CCN(CCS(=O)(=O)c3ccc(Br)cc3)CC2)c1C | -66.5
7 | CN(Cc1cc(Br)cs1)Cc1nnsc1Cl | -124.6
8 | c1cnc(N2CCCC3(CCN(Cc4ccsc4)C3)C2)nc1 (centres undefined) | 66.41
9 | CNS(=O)(=O)c1cccc(C(C)NCc2cccc(O)c2)c1 (centres undefined) | 1.026
10 | CCc1nc2n(n1)CC(NCc1cc(OC)c3c(c1)OCCO3)CC2 (centres undefined) | -60.23
11 | O=S1(=O)CCC(CNS(=O)(=O)N2CCc3ccccc3C2)C1 (centres undefined) | -112.5
12 | O=C(Nc1nnc[nH]1)C(c1cccc(F)c1)N1CCOCC1 (centres undefined) | -17.23
13 | Cc1nc2c(c(NC3CC3)n1)CCN(C(=O)CCc1cccnc1)CC2 | -33.43
14 | O=C(O)C(F)(F)F.O=C(O)C(F)(F)F.O=C(O)c1c(-c2cncnc2)ncc2c1CCN(Cc1ccco1)C2 | -132.8
15 | CC(C)S(=O)(=O)NCC(Cc1cccc(F)c1)N1CCNC1=O (centres undefined) | -68.63
16 | CC[C@H]1CN2CC[C@H]1C[C@@H]2CNC(=O)Nc1cccc(C(F)(F)F)c1 | -88.31
17 | Cl.Cl.NCC1[C@H]2CN(CCc3ccccc3)C[C@@H]12 (some centres undefined) | 86.43
18 | CCC[C@H]1CN(Cc2cscn2)C[C@@H]1NC(=O)C1(COC)CCC1 | -24.11
19 | CC(=O)N1CCN(C[C@H]2CC[C@@H](Cc3ccc4ncccc4c3)O2)CC1 | -19.65
20 | CCCN1CCCN(S(=O)(=O)c2cnc3onc(C)c3c2)CC1 | -59.23
21 | COc1ccc(C[C@H]2CN(c3nnc(C)s3)CC[C@@H]2OC)cc1.O=C(O)C(F)(F)F | -18.37
22 | CN1Cc2c(C(=O)NC3CCCCC3)ncn2-c2ccccc2S1(=O)=O.O=C(O)C(F)(F)F | -186.4
23 | O=C(NCc1ccccn1)[C@H]1COC[C@H]2CN(CC3CC3)C[C@H]21.O=C(O)C(F)(F)F.O=C(O)C(F)(F)F | -42.42
24 | CCN(C(=O)COC)C(c1ccc(Cl)cc1)c1ccccn1 (centres undefined) | -96.63
25 | CC(C)n1cc(N2CC(C(=O)N3CCN(C)CC3)CC2=O)cn1 (centres undefined) | -61.38
26 | O=C(Cc1ccccc1Cl)NCCN1CCC(c2cccs2)CC1 | 62.17

Row | SMILES | Percent Effect [%]
27 | O[C@H]1CC[C@@H](Cc2cc(-c3ccc(F)cc3)on2)O[C@@H]1CNCC1CC1 | 62.55
28 | Cc1ccc(NC(=O)Nc2cnc(N3CCN(C)CC3)nc2)cc1 | 58.27
29 | NS(=O)(=O)NCc1cc(-c2ccc(C(F)(F)F)cc2)n[nH]1 | -60.23
30 | CN(C)c1nc(N)nc(CN2CCC(c3ccccc3)CC2)n1 | 80.66
31 | COCC1CC2(CCN(Cc3cccc(C#N)c3)CC2)CN1C(C)C.O=C(O)C(F)(F)F.O=C(O)C(F)(F)F (centres undefined) | 72.4
32 | COc1ccc(NC(=O)N(CCO)Cc2ccsc2)cc1 | -36.74
33 | CNC(=O)COc1ccc(-c2ccccc2)nc1 | -42.95
34 | Cc1ccccc1CNCc1cc(Cl)ccc1O | 74.83
35 | COC[C@H]1CN(CC2CC2)C(=O)[C@@H]2CCN(Cc3ccoc3)CC[C@H]12.O=C(O)C(F)(F)F | -86.79
36 | O=C(NCc1ccccc1)NCC(O)c1cccc(F)c1 (centres undefined) | -134.7
37 | O=C(C1CCOCC1)N1CC[C@@H](N2CCOCC2)[C@@H]1Cc1ccccc1 | 3.107
38 | Cc1cnn(CC2CCCCN2Cc2ncc(C(C)(C)C)o2)c1 (centres undefined) | 9.696
39 | CCCc1nnc(N2CCC3(CC2)CN(C)C(=O)O3)o1 | -93.43
40 | CCN1CC2(CCC1=O)CCN(Cc1cscn1)CC2 | -71.85
41 | Oc1ccccc1CN1CCCCCC1c1cccs1 (centres undefined) | -50.57
42 | CCOc1cccc(NC(=O)c2cc[nH]n2)n1 | -28.36
43 | CCN(CC)C(=O)COc1nc(C(C)C)no1 | -177.8
44 | COCCCn1c(CN2CCCCO2)cnc1S(=O)(=O)C1CCCC1 | -131.1
45 | FC(F)(F)C1CN(Cc2cccc(OCc3ccccn3)c2)CCO1 (centres undefined) | -40.76
46 | Cc1cc(C)c2nc(CN3CCCC(c4cc[nH]n4)C3)cc(O)c2c1 (centres undefined) | 52.56
47 | CCCc1nc(CN2CCCC2Cn2cncn2)no1 (centres undefined) | -44.73
48 | Cc1ccc(C(=O)Nc2ccc3c(c2)N(C)CCN(C)C3)c(=O)[nH]1 | -25.5
49 | O=C(CN1CCCS1(=O)=O)Nc1ccc(OC2CCCC2)cc1 | -131
50 | CC(=O)NCCNC(=O)C(c1ccccc1C)N(C)C (centres undefined) | -142.6
51 | COCCNC(=O)N1CCCCC1CNC(=O)Nc1ccccc1 (centres undefined) | -90.53
52 | CC(=O)c1ccc(CNC(=O)c2c(C)cc(C)cc2C)nc1C | -62.27

Row | SMILES | Percent Effect [%]
53 | N#Cc1cccc(S(=O)(=O)N2CC(CC(=O)O)c3ccccc32)c1 (centres undefined) | -122.6
54 | CN(C)CC1(O)CCN(S(=O)(=O)c2cccc(F)c2)C1 (centres undefined) | 65.12
55 | CCc1ncc(C(=O)N(C)CCc2nc3cc(OC)ccc3[nH]2)cn1 | -128
56 | COc1ccccc1C(=O)Nc1nc2c(s1)CN(S(=O)(=O)C1CC1)CC2 | -86.55
57 | CNS(=O)(=O)c1cccc(C(C)NCc2ccccc2OC)c1 (centres undefined) | 86.21
58 | O=C(c1ncccn1)N1C[C@@H]2COC[C@]2(COc2cccnc2)C1 | -80.86
59 | CCc1c(C)sc2c1c(N)nc(=O)n2CCN(C)C | 14.15
60 | Nc1nc2c(c(N3CCC(CN4CCCC4=O)CC3)n1)CCNCC2 | -195.3
61 | CCN(c1ccsc1C(=O)N1CCSCC1)S(=O)(=O)c1ccc(Cl)cc1 | -33.89
62 | c1cc(-c2n[nH]cc2-c2ccnc(N3CCCCCC3)n2)ccn1 | 76.99
63 | O=C(NCc1cccs1)[C@@H]1CC[C@@H]2[C@@H](CCN2C2CCOCC2)O1.O=C(O)C(F)(F)F | -51.06
64 | CCCN(CCC)c1ncc(S(=O)(=O)c2ccc(OC)cc2)c(N)n1 | 66.8
65 | COC(=O)CCC(=O)N1CCC2(CN(Cc3ccccc3)C2)C1 | -61.64
66 | Cc1cc(C)n(-c2cncc(NCCC(=O)NC(C)C)n2)n1 | -25.6
67 | Cl.c1cc(OCc2ccc3c(c2)OCO3)ccc1CNC1CC1 | -194.6
68 | CCc1cc(CNC(=O)N(C2CC2)C(C)c2ccco2)on1 (centres undefined) | -36.38
69 | Cc1c(C(=O)N2CCCC2c2cnn(C)c2)cnn1-c1ccccc1 (centres undefined) | -71.93
70 | CCc1ccc(OCC(O)CN2CCN(CCO)CC2)cc1.Cl.Cl (centres undefined) | -114.3
71 | CCC(OC)C(=O)NCc1cc2n(n1)CCCN(C1CCCCC1)C2 (centres undefined) | -16.19
72 | Cc1cccnc1CNC[C@H]1Cn2cc(-c3ccccc3)nc2CO1 | 30.07
73 | Cc1ccc(CNC(=O)CN(C)CC2CCN(CCO)CC2)s1 | -11.16
74 | Cc1cscc1-c1nc(C2CCOC2)no1 (centres undefined) | -27.07
75 | CN1CCN(c2ccc(F)cc2C(N)=O)CC1 | -109.6
76 | CS(=O)(=O)c1ccc(NC(=O)NC2(c3cccc(F)c3)CC2)cc1 | -42.46
77 | Cc1cnn(CCNCc2c(C)nn(Cc3ccccc3)c2C)c1 | 31.58
78 | CC(=O)N(C)Cc1cccc(NC(=O)c2cnn(C)c2C)c1 | -25.31

Row | SMILES | Percent Effect [%]
79 | O=C(N1CCN(CCO)CC1)C1(O)Cc2ccccc2C1 | -7.059
80 | CC(NCc1ccc(C(C)(C)C)cc1)c1ccc(S(C)(=O)=O)cc1 (centres undefined) | -13.51
81 | CN(Cc1cccc(C#N)c1)c1ncc(C(N)=O)cc1Cl | -70.4
82 | COc1ccc2nnc(CCC(=O)Nc3nc4c(s3)CCC4)n2n1 | -9.679
83 | Cc1cc(CNCC2(O)CCOCC2)ccc1Br | 44
84 | COc1ccccc1S(=O)(=O)Nc1cnc(O)cc1C | -22.04
85 | Cc1ccc(CS(=O)(=O)N2Cc3c(CN(C)C)nn(C)c3C2)cc1.O=C(O)C(F)(F)F | 28.75
86 | Cc1c(C(=O)NCCC(C)C)nnn1-c1cccc2c1CCN(C)C2 | -15.36
87 | Cn1cc(C2=CCN(CCCC(=O)Nc3ccc(C#N)cc3)CC2)cn1 | -71.5
88 | Fc1ccccc1C1(CNC2CCOC3(CCOCC3)C2)CCCC1 (centres undefined) | 75.67
89 | Cc1ccc(CN2CCC3(CCCN(S(C)(=O)=O)C3)C2)o1 (centres undefined) | -70.82
90 | N[C@@H](C(=O)N1CCN(c2ccccc2Cl)C(=O)C1)c1ccccc1 | -16.48
91 | COCC(O)CN(C)c1ccnc2cc(Br)ccc12 (centres undefined) | 94.48
92 | COc1cc(C(C)=O)ccc1OCCNCc1ccco1.Cl | -1.065
93 | Cn1cc(CN2CCC3(CCCN(Cc4ccccn4)C3)CC2)cn1 | -52.6
94 | CC(C)n1ncc2c1NC(=O)CC21C(=O)Nc2cc(Cl)cc(Cl)c21 (centres undefined) | -81.88
95 | CCc1noc(C)c1C(=O)NCc1cc[nH]n1 | -11.39
96 | Cc1cc(C(C)NCCN2CCC(N(C)C)CC2)c(C)s1 (centres undefined) | 81.06
97 | CCC(=O)N1CCC2(COCc3cnc(N4CCOCC4)nc32)C1 (centres undefined) | -52.14
98 | O=C(c1ccccn1)N1CCN(c2cnnc(N3CCCC3)c2)CC1 | -112.9
99 | CC(CNC(=O)C1(c2ccc(F)cc2)CC1)CN1CCCC1=O (centres undefined) | 8.838
100 | O=C(c1ccco1)N1CC(S(=O)(=O)c2ccc(Cl)cc2)C1 | -88.3
101 | CCS(=O)(=O)N1CCN(CCn2cccn2)c2nc(C)ccc2C1.O=C(O)C(F)(F)F | -65.79
102 | CNc1nc2ncc(Cl)cc2cc1C#N | -168.4
103 | CC1CCN(CC(O)Cn2cnc3ccc(Cl)cc3c2=O)CC1 (centres undefined) | 28.19
104 | Cc1nc(C)c(C)c(N2CCC(NCCOc3ccccc3)CC2)n1 | 61.44
